Test results published in ChEMBL document CHEMBL2218924, “A broad activity screen in support of a chemogenomic map for kinase signalling research and drug discovery” (Biochem J, 2013).

Legend:
[1] = biological target: Death-associated protein kinase 1 (Homo sapiens) (UniProt P53355); conditions: at 10 µM
[2] = biological target: Death-associated protein kinase 2 (Homo sapiens) (UniProt Q9UIK4); conditions: at 1 µM
[3] = biological target: Death-associated protein kinase 2 (Homo sapiens) (UniProt Q9UIK4); conditions: at 10 µM
[4] = biological target: T1, Serine/threonine-protein kinase DCLK2 (Homo sapiens) (UniProt Q8N568); conditions: at 1 µM
T1 sequence (whole entry): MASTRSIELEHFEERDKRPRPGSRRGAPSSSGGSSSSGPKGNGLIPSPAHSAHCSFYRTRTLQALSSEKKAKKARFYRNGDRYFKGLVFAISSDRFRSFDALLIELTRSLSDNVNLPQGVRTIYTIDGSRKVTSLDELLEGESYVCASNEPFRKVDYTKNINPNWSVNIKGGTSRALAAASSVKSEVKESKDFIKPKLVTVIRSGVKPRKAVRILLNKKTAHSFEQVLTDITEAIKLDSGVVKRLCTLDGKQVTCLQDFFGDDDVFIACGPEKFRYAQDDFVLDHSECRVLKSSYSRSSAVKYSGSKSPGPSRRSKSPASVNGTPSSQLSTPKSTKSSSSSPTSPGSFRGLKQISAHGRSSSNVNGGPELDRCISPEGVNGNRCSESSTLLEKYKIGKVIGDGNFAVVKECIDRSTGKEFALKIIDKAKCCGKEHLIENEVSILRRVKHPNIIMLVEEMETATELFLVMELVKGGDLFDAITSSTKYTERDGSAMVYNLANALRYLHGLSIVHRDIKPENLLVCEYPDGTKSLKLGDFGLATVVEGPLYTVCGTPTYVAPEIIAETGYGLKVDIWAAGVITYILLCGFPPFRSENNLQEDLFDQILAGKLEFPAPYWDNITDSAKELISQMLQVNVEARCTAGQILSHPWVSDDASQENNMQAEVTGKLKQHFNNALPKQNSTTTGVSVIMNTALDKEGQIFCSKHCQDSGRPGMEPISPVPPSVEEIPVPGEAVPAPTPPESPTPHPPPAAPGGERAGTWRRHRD

[5] = biological target: T1, Serine/threonine-protein kinase DCLK2 (Homo sapiens); conditions: at 10 µM
[6] = biological target: T2, Discoidin domain-containing receptor 2 (Homo sapiens) (UniProt Q16832); conditions: at 1 µM
T2 sequence (whole entry): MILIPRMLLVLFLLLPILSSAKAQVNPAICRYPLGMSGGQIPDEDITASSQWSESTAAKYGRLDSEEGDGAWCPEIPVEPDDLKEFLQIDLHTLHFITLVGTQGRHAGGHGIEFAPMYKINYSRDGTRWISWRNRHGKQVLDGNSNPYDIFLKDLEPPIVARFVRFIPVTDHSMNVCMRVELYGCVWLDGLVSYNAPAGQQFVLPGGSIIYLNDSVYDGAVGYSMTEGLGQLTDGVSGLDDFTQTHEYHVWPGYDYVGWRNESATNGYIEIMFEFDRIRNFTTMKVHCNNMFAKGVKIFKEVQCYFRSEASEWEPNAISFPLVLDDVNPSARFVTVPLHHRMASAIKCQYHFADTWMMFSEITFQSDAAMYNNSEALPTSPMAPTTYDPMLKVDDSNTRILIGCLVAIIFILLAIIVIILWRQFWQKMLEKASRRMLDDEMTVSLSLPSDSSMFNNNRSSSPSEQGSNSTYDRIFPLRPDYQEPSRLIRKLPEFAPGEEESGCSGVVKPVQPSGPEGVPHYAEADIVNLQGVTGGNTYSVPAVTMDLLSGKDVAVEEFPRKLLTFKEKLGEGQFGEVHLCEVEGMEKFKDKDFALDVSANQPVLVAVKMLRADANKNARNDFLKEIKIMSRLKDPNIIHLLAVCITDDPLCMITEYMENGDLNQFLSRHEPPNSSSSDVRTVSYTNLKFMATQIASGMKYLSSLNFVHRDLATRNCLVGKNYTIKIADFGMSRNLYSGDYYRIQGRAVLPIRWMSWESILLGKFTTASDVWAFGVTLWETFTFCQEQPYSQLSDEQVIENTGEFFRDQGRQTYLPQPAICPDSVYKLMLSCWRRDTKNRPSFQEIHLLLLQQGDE

[7] = biological target: T2, Discoidin domain-containing receptor 2 (Homo sapiens); conditions: at 10 µM
[8] = biological target: T3, Myotonin-protein kinase (Homo sapiens) (UniProt Q09013); conditions: at 1 µM
T3 sequence (whole entry): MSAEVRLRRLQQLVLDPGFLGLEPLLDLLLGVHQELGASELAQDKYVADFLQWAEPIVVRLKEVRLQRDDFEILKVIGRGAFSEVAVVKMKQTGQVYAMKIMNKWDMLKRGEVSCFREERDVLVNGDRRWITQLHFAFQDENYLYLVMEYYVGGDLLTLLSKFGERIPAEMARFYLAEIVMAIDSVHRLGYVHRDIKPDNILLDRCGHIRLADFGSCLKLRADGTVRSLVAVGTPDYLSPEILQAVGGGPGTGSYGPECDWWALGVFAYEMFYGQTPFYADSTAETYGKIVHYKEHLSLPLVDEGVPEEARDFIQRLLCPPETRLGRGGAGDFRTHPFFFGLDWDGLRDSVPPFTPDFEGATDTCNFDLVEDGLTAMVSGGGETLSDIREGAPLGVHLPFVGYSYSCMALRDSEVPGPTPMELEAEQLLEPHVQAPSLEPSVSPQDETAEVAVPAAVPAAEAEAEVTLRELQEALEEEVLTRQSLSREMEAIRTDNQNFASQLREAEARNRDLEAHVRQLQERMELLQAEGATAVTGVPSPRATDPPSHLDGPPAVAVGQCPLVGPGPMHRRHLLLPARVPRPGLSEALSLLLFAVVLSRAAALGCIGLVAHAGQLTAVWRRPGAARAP

[9] = biological target: T3, Myotonin-protein kinase (Homo sapiens); conditions: at 10 µM
[10] = biological target: T4, Serine/threonine-protein kinase 17A (Homo sapiens) (UniProt Q9UEE5); conditions: at 1 µM
T4 sequence (whole entry): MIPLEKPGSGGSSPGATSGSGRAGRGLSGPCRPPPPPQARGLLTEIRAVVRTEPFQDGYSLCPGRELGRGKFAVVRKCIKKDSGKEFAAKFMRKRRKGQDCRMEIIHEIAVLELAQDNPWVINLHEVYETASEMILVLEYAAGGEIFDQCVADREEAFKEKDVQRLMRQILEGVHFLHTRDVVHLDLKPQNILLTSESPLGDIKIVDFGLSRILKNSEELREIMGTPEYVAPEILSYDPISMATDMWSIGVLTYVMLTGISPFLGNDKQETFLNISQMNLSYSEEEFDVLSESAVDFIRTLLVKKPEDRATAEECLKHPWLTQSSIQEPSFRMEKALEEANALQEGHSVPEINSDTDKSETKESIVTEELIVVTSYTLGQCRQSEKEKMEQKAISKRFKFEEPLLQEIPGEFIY

[11] = biological target: T4, Serine/threonine-protein kinase 17A (Homo sapiens); conditions: at 10 µM
[12] = biological target: T5, Dual specificity tyrosine-phosphorylation-regulated kinase 2 (Homo sapiens) (UniProt Q92630); conditions: at 1 µM
T5 sequence (whole entry): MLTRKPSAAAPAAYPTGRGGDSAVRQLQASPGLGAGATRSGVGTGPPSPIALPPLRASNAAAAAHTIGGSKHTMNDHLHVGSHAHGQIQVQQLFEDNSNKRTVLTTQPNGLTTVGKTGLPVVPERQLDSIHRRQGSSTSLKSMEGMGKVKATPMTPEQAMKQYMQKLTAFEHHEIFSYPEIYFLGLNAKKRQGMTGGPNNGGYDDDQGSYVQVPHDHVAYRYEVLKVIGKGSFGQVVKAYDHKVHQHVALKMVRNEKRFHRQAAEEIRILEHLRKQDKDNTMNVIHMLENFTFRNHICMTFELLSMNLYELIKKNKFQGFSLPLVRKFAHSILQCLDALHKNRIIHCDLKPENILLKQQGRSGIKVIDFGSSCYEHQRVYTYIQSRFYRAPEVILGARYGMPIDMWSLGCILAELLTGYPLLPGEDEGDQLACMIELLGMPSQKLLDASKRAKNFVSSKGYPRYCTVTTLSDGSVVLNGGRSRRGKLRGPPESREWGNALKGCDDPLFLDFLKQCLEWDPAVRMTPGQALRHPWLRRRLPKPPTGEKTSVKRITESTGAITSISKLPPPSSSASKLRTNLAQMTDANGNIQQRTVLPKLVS

[13] = biological target: T5, Dual specificity tyrosine-phosphorylation-regulated kinase 2 (Homo sapiens); conditions: at 10 µM
[14] = biological target: Epidermal growth factor receptor (Homo sapiens) (UniProt P00533); conditions: at 1 µM
[15] = biological target: Epidermal growth factor receptor (Homo sapiens) (UniProt P00533); conditions: at 10 µM
[16] = biological target: T6, Ephrin type-A receptor 1 (Homo sapiens) (UniProt P21709); conditions: at 1 µM
T6 sequence (whole entry): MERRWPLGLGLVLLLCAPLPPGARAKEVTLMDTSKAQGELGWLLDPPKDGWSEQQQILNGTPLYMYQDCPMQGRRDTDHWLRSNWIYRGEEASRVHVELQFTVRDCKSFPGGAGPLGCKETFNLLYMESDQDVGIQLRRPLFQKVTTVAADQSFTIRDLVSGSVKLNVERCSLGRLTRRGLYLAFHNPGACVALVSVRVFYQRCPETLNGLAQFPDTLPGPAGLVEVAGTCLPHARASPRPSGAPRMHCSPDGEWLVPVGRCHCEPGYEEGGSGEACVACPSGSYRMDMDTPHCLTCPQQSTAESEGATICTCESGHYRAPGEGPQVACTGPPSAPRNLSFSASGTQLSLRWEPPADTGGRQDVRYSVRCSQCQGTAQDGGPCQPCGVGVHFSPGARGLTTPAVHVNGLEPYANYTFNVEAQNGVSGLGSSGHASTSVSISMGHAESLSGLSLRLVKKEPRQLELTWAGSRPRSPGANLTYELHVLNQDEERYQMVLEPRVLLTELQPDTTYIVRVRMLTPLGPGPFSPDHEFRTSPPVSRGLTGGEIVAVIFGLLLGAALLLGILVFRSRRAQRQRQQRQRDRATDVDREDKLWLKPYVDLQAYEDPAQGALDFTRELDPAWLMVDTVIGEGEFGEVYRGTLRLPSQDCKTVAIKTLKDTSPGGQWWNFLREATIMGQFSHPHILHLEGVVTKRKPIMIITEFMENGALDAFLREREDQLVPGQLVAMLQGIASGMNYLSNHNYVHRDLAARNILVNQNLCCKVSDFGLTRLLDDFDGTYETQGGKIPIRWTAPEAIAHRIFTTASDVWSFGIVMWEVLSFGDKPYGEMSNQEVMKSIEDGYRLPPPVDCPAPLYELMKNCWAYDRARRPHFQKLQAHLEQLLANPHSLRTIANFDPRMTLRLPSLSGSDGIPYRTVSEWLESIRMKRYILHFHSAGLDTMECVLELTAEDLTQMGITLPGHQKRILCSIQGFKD

[17] = biological target: T6, Ephrin type-A receptor 1 (Homo sapiens); conditions: at 10 µM
[18] = biological target: Ephrin type-A receptor 2 (Homo sapiens) (UniProt P29317); conditions: at 1 µM
[19] = biological target: Ephrin type-A receptor 2 (Homo sapiens) (UniProt P29317); conditions: at 10 µM
[20] = biological target: T7, Ephrin type-A receptor 3 (Homo sapiens) (UniProt P29320); conditions: at 1 µM
T7 sequence (whole entry): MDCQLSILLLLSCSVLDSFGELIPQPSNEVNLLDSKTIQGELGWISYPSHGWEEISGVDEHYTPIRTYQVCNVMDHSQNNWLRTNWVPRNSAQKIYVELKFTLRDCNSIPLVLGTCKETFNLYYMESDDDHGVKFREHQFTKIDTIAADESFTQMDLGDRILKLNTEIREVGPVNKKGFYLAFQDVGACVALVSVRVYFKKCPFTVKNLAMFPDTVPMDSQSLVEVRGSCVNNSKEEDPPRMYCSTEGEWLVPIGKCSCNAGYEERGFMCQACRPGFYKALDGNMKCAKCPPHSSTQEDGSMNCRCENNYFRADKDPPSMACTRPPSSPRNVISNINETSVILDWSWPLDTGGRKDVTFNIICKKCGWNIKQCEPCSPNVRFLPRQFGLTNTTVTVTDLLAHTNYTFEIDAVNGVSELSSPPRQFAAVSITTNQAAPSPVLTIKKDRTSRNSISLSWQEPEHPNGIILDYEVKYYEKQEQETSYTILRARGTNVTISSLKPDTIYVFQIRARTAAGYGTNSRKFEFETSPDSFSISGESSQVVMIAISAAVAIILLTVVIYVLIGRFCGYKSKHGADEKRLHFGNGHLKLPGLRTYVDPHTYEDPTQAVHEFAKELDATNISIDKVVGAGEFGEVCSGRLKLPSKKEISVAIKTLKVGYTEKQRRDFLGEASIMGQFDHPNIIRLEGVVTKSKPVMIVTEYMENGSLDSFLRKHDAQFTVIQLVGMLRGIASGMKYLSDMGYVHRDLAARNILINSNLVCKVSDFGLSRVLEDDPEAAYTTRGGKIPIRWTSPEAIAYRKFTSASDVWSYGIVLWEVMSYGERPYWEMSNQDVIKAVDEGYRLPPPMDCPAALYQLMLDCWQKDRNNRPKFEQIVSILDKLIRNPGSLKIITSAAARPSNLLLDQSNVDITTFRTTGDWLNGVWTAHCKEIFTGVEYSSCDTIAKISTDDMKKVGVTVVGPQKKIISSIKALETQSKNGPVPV

Ephrin type-A receptor 2 (Homo sapiens), sequence (P29317 whole entry): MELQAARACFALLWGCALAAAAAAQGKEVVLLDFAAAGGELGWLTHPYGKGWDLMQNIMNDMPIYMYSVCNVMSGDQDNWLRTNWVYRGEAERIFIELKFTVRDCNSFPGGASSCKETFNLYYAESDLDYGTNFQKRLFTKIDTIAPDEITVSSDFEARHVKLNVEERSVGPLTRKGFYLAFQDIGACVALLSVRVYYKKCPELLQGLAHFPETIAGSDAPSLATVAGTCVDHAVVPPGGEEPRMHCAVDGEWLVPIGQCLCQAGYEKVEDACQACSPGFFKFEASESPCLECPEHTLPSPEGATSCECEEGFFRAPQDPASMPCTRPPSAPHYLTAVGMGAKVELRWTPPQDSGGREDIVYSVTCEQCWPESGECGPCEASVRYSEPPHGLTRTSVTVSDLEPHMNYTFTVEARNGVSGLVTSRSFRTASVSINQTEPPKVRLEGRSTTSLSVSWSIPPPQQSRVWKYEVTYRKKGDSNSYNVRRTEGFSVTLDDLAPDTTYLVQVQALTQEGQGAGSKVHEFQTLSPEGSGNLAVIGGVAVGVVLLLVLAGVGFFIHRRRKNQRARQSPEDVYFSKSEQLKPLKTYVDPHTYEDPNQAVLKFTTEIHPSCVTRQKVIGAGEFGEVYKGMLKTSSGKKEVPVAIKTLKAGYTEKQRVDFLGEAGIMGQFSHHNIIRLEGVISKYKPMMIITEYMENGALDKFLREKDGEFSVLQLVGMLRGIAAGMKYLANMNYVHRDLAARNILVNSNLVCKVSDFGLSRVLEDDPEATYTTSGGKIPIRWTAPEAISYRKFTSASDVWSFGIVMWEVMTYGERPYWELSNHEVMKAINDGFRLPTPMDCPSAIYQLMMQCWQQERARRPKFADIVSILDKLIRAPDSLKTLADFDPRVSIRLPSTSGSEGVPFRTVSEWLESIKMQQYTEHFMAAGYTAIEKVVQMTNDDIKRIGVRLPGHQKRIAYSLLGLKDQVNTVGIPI
Death-associated protein kinase 2 (Homo sapiens), sequence (Q9UIK4 whole entry, looked up): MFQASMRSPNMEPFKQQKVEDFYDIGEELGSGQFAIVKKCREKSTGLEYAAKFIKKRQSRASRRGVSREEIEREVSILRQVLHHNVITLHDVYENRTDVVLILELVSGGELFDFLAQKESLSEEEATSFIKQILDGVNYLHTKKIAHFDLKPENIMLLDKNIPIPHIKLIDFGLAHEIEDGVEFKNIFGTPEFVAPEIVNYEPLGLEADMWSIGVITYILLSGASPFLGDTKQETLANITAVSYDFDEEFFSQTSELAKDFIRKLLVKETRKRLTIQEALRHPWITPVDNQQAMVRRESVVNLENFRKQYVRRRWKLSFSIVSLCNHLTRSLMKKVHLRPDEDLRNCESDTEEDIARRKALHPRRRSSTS
Death-associated protein kinase 1 (Homo sapiens), sequence (P53355 whole entry, looked up): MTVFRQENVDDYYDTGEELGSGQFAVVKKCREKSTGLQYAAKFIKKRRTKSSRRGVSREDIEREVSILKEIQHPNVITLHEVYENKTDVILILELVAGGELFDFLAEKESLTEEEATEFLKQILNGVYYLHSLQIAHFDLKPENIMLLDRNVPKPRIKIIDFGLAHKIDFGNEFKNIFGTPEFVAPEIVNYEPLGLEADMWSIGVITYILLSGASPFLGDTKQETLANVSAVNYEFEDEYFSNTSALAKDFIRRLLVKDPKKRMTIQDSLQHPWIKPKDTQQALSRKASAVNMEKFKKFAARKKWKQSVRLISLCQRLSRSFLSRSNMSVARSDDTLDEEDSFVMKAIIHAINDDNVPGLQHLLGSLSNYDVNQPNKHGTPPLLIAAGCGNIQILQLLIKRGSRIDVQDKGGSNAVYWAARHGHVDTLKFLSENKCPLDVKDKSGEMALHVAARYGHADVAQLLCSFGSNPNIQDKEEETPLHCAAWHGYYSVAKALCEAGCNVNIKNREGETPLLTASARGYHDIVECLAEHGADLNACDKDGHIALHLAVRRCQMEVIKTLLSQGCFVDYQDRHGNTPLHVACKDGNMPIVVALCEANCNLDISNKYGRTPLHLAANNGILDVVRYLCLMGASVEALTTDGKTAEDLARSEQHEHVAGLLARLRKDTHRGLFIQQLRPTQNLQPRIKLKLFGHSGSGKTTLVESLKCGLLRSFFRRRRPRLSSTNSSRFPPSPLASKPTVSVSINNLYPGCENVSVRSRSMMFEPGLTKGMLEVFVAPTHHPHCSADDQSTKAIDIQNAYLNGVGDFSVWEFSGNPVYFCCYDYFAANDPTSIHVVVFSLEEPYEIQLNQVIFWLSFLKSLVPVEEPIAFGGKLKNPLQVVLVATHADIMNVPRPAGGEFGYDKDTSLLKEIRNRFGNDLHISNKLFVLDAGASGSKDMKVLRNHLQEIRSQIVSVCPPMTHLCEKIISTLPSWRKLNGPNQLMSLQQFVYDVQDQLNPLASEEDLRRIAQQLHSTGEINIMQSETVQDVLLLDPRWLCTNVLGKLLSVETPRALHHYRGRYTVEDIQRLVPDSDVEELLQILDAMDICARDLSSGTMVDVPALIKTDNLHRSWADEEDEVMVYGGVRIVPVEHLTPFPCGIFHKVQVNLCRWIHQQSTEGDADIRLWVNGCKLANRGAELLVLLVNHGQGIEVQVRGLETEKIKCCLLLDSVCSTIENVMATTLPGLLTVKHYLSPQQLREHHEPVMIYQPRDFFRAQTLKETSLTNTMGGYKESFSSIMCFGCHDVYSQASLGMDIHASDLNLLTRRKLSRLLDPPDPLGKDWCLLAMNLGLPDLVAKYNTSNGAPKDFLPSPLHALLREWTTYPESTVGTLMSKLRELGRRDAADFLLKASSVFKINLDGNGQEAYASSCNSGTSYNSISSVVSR
Epidermal growth factor receptor (Homo sapiens), sequence (P00533 whole entry): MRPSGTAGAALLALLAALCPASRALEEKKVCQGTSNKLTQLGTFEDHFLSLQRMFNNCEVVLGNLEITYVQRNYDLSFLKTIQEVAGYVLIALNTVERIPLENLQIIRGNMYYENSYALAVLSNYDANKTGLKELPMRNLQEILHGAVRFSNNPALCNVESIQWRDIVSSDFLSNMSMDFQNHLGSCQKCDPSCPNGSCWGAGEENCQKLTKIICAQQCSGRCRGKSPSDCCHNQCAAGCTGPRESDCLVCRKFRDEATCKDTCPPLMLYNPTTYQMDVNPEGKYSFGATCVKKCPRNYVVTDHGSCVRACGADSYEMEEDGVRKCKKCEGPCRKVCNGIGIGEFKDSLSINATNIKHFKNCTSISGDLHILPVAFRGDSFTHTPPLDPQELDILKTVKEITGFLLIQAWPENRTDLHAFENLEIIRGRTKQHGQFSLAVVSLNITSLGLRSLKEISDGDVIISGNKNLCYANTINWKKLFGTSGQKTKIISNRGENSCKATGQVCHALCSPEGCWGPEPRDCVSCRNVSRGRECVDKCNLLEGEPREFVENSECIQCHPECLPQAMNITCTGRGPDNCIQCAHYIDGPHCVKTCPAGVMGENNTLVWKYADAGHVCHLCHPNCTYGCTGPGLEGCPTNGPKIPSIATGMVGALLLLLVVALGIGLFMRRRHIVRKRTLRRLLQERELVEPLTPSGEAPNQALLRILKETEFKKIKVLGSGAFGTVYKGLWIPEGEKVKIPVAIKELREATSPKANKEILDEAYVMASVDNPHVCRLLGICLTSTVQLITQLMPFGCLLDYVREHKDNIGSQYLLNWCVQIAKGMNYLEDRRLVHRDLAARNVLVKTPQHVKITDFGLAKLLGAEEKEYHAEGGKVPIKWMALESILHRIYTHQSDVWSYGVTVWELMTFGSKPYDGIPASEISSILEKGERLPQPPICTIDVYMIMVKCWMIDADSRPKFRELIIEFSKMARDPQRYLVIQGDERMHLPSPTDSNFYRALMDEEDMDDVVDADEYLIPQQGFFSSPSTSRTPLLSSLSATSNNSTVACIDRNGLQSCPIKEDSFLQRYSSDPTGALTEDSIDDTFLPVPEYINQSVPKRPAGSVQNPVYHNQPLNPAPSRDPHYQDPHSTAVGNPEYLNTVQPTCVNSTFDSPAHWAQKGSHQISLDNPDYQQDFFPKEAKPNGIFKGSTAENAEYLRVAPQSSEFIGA

SMILES	residual activity [1] [%]	residual activity [2] [%]	residual activity [3] [%]	residual activity [4] [%]	residual activity [5] [%]	residual activity [6] [%]	residual activity [7] [%]	residual activity [8] [%]	residual activity [9] [%]	residual activity [10] [%]	residual activity [11] [%]	residual activity [12] [%]	residual activity [13] [%]	residual activity [14] [%]	residual activity [15] [%]	residual activity [16] [%]	residual activity [17] [%]	residual activity [18] [%]	residual activity [19] [%]	residual activity [20] [%]
O=C1NC(=O)/C(=C/c2ccc3c(c2)OC(F)(F)O3)S1	81	95	96	110	66	130	105	104	104	118	99	86	65	116	119	93	96	107	115	103
CC[n+]1c(/C=C/N(C)c2ccccc2)n(-c2ccccc2)c2ccc(-c3nc4ccccc4s3)cc21	51	100	99	110	102	116	88	120	121	119	68	99	103	–	–	100	100	109	90	116
Cc1ccc(NC2=CC(=O)c3sc(C)nc3C2=O)cc1	89	99	94	118	93	94	101	121	91	109	81	85	100	–	–	95	91	95	102	92
O=C(O)c1ccc2c3c1cccc3c(=O)n1c3ccccc3nc21	47	31	1	117	68	99	101	92	83	42	13	54	11	–	–	103	89	88	102	103
